# Hits are enriched below; roughly 18% of the tested compounds scored in any of these assays.
# RORgamma inh = ROR gamma (mouse) transcription inhibition. P51450. Drosophila S2 Gal4-RORgamma UAS-luciferase reporter, 20 h. Potency, µM (top dose mostly 53.6 µM), for the others: at the highest dose activity change, negative = inhibition, hits mostly inhibitors. 310,000 compounds, 5.4% hits. AID 2551; note: potency is the fitted concentration of half-maximal effect; nearly all actives have a fitted effect of over 60% in size
# Target sequence (P51450 whole entry, looked up, the tested form may be a part): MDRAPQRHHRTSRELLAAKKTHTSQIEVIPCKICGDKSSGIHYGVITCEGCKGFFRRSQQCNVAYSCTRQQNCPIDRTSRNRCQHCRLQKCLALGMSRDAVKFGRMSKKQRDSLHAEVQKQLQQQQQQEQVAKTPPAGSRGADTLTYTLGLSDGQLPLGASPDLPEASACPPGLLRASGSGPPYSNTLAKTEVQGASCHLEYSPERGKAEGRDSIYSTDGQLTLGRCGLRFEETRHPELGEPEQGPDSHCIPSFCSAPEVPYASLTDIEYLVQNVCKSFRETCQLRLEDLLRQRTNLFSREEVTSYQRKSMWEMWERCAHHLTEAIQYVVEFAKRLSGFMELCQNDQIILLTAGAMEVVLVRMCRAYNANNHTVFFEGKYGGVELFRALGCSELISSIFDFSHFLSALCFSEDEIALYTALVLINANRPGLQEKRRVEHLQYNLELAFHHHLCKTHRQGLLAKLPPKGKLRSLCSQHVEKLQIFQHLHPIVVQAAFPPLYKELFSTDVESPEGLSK
#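 Luciferase reporter read in Schneider cells carrying Gal4-RORγ (mouse) and UAS-Photinus luciferase; cells given compound 1 h before 700 uM copper sulfate induction, then incubated 20 h at ambient temperature.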
# IL-1B inflam inh = inflammasome signaling inhibition, IL-1 beta readout | AID 743279 | THP-1 LPS/ATP IL-1B secretion, AlphaLISA, 16 h; stronger effect = lower value | activity change, % at 57.5 µM | 360,000 compounds, 4.7% hits; in the data active = activity change below about -50%; inconclusive = mostly about -30% to -49%
#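 Secreted IL-1B measured by AlphaLISA bead assay after 16 h compound exposure of THP-1 cells; compounds (final up to 57.5 uM) added 1 h before LPS (250 ng/mL) and ATP (1.25 mM) stimulation; lower signal means less secretion.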
# LDHA inh = blocks human lactate dehydrogenase A; P00338; purified LDHA, NADH/diaphorase-resazurin fluorescence; stronger effect = lower value; activity change, % (values are at about 110 or 230 µM); 480,000 compounds, 0.15% hits; in the data active = activity change below about -30%; inconclusive = mostly about -25% to -30%;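 note: plate controls were DMSO wells for no effect and wells without enzyme for full effect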
#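 Enzyme activity of human lactate dehydrogenase 5 (2 nM; 0.06 mM NADH, 0.2 mM pyruvate, 5 min, RT) is measured via a resazurin/diaphorase fluorescence readout of residual NADH.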
# DT40 TDP1 no CPT = qHTS for Inhibitors of human tyrosyl-DNA phosphodiesterase 1 (TDP1): qHTS in cells in absence of CPT. 420,000 compounds, 15% hits. DT40 Tdp1-/- hTDP1 cells, no CPT, ATP luminescence, 48 h. Potency, µM (series often up to 46.2 µM), for the others: at the highest dose activity change, negative = growth inhibition, most hits filed as inhibitors. AID 686978, 2013; note: potency is the fitted concentration of half-maximal effect; nearly all actives have a fitted effect of over 55% in size
#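 Readout: luminescence from CellTiter-Glo after 30 min in the dark at RT. Cells: DT40 Tdp1-/- with stable hTDP1, 400/well. Exposure: compounds alone, ≥48 hr, 37 °C.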
# VP16 counter = counter-screen for ROR gamma inhibitors: Gal4-VP16 reporter; 310,000 compounds, 3.5% hits; Potency, µM (top dose mostly 53.6 µM), without a hit: at the top dose activity, negative = inhibition, most hits filed as inhibitors; AID 2546; Drosophila S2 Gal4-VP16 UAS-luciferase, luminescence, 20 h;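 note: Gal4-VP16 expression switched on by copper sulfate through the metallothionein promoter; potency is the fitted concentration of half-maximal effect; nearly all actives have a fitted effect of over 50% in size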
# TDP1 cell CPT = growth inhibition of DT40 Tdp1-/-;hTDP1 cells with camptothecin (screen for TDP1 inhibitors) | AID 686979 | chicken DT40 Tdp1-/-;hTDP1 cells + 20 nM CPT, ATP luminescence, 48 h | 420,000 compounds, 12% hits | Potency, µM (highest dose often 46.2 µM), for the others: at the highest dose activity change, negative = growth inhibition, hits mostly inhibitors; note: potency is the fitted concentration of half-maximal effect; nearly all actives have a fitted effect of over 55% in size
#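 Cell growth measured by CellTiter-Glo luminescence after a minimum 48 h, 37 C compound exposure with 20 nM CPT in Tdp1-knockout DT40 cells stably expressing hTDP1, seeded 400/well; qHTS titration format.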
# An asterisk follows results filed as active; u = inconclusive; x = no result shown; ! = not active in a repeat; [ ] = another dose, or the depositor's remark. Unless noted, calls come from the whole dose curve; as a rule, active = well fitted curve in the direction sought with a large enough effect; inconclusive = small, poorly fitted or top-dose-only effect, or another doubt; inactive = no such curve, though single readings can be large; an effect the other way counts as inactive or inconclusive. Unless noted, % is set by controls: 0 for no effect and ±100 for the full control effect.
SMILES,RORgamma inh,IL-1B inflam inh,LDHA inh,DT40 TDP1 no CPT,VP16 counter,TDP1 cell CPT
Cc1cccc(C)c1NC(=O)CSc1nnc(-c2ccco2)c(-c2ccco2)n1,20%,-77*,13,-23%,-4%,-11%
O=[N+]([O-])c1ccc(Oc2cccnc2)c([N+](=O)[O-])c1,x,-112*,2,5.8µM*,x,4.1µM*
COC(=O)c1cc(NC(=O)N2CCc3[nH]cnc3C2c2ccc(Cl)cc2)ccc1Cl (configuration not stated),x,x,-7,x,x,x
CC(=O)Nc1ccc(NC(=O)COc2ccc(Cl)cc2Cl)cc1,4%,0,-9,-22%,-4%,u
O=C1C2=C(NC(=S)NC2c2ccc(Cl)cc2)NC(c2ccc(Cl)cc2)N1c1ccc(Cl)cc1 (configuration not stated),18%,-101*,-6,u,-11%,u
CC(C)(C)C(=O)Nc1ccc(N2CCN(C(=O)c3cccs3)CC2)cc1,x,u,-1,-23%,x,-7%
CCCCOc1c(Br)cc(CNCCCN2CCOCC2)cc1OC,-17%,-66*,4,13µM*,-10%,u
CC(C)(C)OC(=O)N/N=C\c1ccc([N+](=O)[O-])s1,-19%,-19,-1,u,u,-1%
CCOC(=O)C1CCN(C(=O)c2cc(-c3ccncc3)nc3ccccc23)CC1,x,10,-5,21µM*,x,u
Cc1ccc(S(=O)(=O)N2CCOCC2)cc1NC(=O)CN(C)CC(=O)Nc1cccc(F)c1,x,-16,-8,21µM*,x,u
COC(=O)c1ccc(CSc2ncnc3sc(C)c(C)c23)o1,18µM*,14,-4,-30%,u,-18%
Cc1cc2oc(=O)cc(CSc3nncn3C(C)C)c2cc1C(C)C,x,x,3,x,x,x
O=C(Cc1ccc2c(c1)CCC2)Nc1cc(C(F)(F)F)ccc1Cl,x,x,0,x,x,x
CCN(Cc1cnn(C)c1)C(=O)c1cc(COc2ccc3c(c2)CCCC3)on1,-22%,-6,-3,12µM*,-4%,16µM*
O=C(Cc1ccc(S(=O)(=O)N2CCOCC2)s1)N1CCN(S(=O)(=O)c2cccc(F)c2)CC1,x,-9,-5,-10%,x,u
CC1CN(C(=O)c2cc(S(=O)(=O)N3CCCC3)ccc2Cl)CC(C)O1 (configuration not stated),x,45,1,u,x,-19%
Cc1ccc(NC(=O)c2cc3ccccc3cc2O)cc1,-25%,-9,0,u,u,16µM*
COc1ccc(C2CC(=O)N3CN(Cc4ccccc4)CSC3=C2C#N)c(OC)c1 (configuration not stated),x,x,55,x,x,x
CCCCOCCCNC(=O)CCC(=O)O,x,x,-12,x,x,x
O=S(=O)(c1ccc(F)cc1)N1CCN(CCOc2ccccc2)CC1,x,-15,3,-12%,x,-1%
CCOc1cc(/C=N/NC(=O)c2cc(C)n(-c3ccc(F)cc3)c2C)ccc1O,-2%,11,-1,21µM*,-9%,16µM*
CCC1C(=O)C(CC)C(c2ccccc2)NC1c1ccccc1 (configuration not stated),0.28µM*,22,-4,-28%,1%,3%
COc1ccc(OC)c(NC(=O)C2CCCN(S(=O)(=O)c3ccc4[nH]c(=O)ccc4c3)C2)c1 (configuration not stated),x,x,5,23µM*,x,u
CCCC(=O)NCCc1cccc(F)c1,x,x,-5,x,x,x
CCOC(=O)c1c(NC(=O)C(C)N2CCN(C(=O)c3ccco3)CC2)sc2c1CCCC2 (configuration not stated),-35%,-57*,-4,16µM*,11µM*,15µM*
SMILES,RORgamma inh,IL-1B inflam inh,LDHA inh,DT40 TDP1 no CPT,VP16 counter,TDP1 cell CPT
C=C1CCN(c2ccc(C(=O)NCCC)cc2[N+](=O)[O-])CC1,x,-55*,0,16µM*,x,16µM*
Cc1ccc(-c2c(N)oc3ccccc3c2=O)cc1,x,x,-1,x,x,x
CCCc1cc(-c2[nH]ncc2-c2ccc3c(c2)OCCCO3)c(O)cc1OC,3.5µM*,x,x,x,u,x
Cc1ccc2c(C)cc(SCC(=O)Nc3cccc(F)c3)nc2c1,x,x,0,x,x,x
COc1cc(NC(=O)COc2ccc(Cl)cc2)ccc1-c1cc2ccccc2oc1=O,12%,3,-1,4.6µM*,12%,4.1µM*
Cc1cc2cc(C)c3nnc(SCc4ccccn4)n3c2cc1C,-29%,-6,-2,u,-4%,23µM*
CN(C)CCCNc1cc(C(C)(C)C)nc2c(-c3ccccc3)cnn12,1.4µM*,-98*,-4,16µM*,2.5µM*,u
Cc1ccc(-n2cc(CNCCCN3CCCC3=O)c(-c3ccc(F)cc3)n2)cc1,-13%,-68*,4,18µM*,-3%,u
Cc1ccc(NC(=O)CN(C)CC(=O)NC2(C#N)CCCC2)cc1,x,x,4,x,x,x
CCOC(=O)c1cnc2ccc(OC)cc2c1NCCc1ccc(OC)c(OC)c1,-3%,-90*,3,7.3µM*,-8%,6.5µM*
COc1ccc(-c2cc(C(=O)NC3CC3)c3ccccc3n2)c(OC)c1,x,x,-5,x,x,x
Cc1ccccc1OCC(O)CN1CCC(C)CC1 (configuration not stated),8%,-8,0,-2%,-17%,0%
O=c1c2ccccc2c(C=NCc2ccccn2)c(O)n1-c1ccccc1,u,-9,-1,u,-16%,-25%
Cc1ccc(C(=O)CC(SCC(=O)O)c2ccc(Cl)cc2)cc1 (configuration not stated),x,x,7,x,x,x
O=C(NCC12CC3CC(CC(C3)C1)C2)c1cc([N+](=O)[O-])ccc1Cl,x,x,-1,x,x,x

# Screening results from PubChem BioAssay.
